Among all 5,500 compounds or so, about 2,000 (36%) were called active. Roughly 18% stayed inconclusive and do not appear here. No stated cut-off is given here; in the data, active means normalized growth mostly below about 0.91 (no sharp cut-off); inconclusive means no clear call, values can overlap the other calls; inactive means mostly above about 0.92. Some of the results follow. Where a SMILES comes first, the peptide text is derived from it. Side-chain parts run from the residue outwards. [ ]: non-standard residue; d: D form. The star is where a group is joined. X1 = CCC(C)C(N)C1=NC(C(=O)*)CS1; Orn = NCCC[CH](N)C(=O)O
Assay: chemical genetic growth profiling, strain panel (AID 1159580);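 further: tested at 20 µM; growth read once vehicle control cultures reached saturation at 30 °C; 1 = growth at the plate median or of vehicle wells; lower values mean less growth of the strain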
Details: growth OD

Measured: normalized growth

CCC(C)C(N)C1=NC(C(=O)NC(CC(C)C)C(=O)NC(CCC(=O)O)C(=O)NC(C(=O)NCCCCC2NC(=O)C(CC(N)=O)NC(=O)C(CC(=O)O)NC(=O)C(Cc3cnc[nH]3)NC(=O)C(Cc3ccccc3)NC(=O)C(C(C)CC)NC(=O)C(CCCN)NC2=O)C(C)CC)CS1 (stereo not drawn) (cyclo(DNK([Ile-Glu-Leu-X1])[Orn]IFH); configuration not given here)
inactive: S. cerevisiae deletion strains, locus YJR075W, strain HOC1, hits give low values 0.986 | S. cerevisiae deletion strains, locus YKL009W, strain mrt4, hits give low values 0.974 | S. cerevisiae deletion strains, locus YKL068W, hits give low values 0.995 | S. cerevisiae deletion strains, locus YKL085W, strain MDH1 (second series), hits give low values 0.966 | S. cerevisiae deletion strains, locus YKL085W, strain MDH1, hits give low values 0.966 | S. cerevisiae deletion strains, locus YKL160W, strain elf1, hits give low values 1.02 | S. cerevisiae deletion strains, locus YKL190W, strain CNB1, hits give low values 0.996 | S. cerevisiae deletion strains, locus YKR001C, strain vps1, hits give low values 1.01 | S. cerevisiae deletion strains, locus YKR026C, strain gcn3, hits give low values 1.05 | S. cerevisiae deletion strains, locus YKR091W, strain srl3, hits give low values 0.973 | S. cerevisiae deletion strains, locus YLL001W, strain dnm1, hits give low values 1.04 | S. cerevisiae deletion strains, locus YLL026W, hits give low values 1.01 | S. cerevisiae deletion strains, locus YLL041C, strain sdh2, hits give low values 1.01 | S. cerevisiae deletion strains, locus YLR027C, strain aat2, hits give low values 1.01 | S. cerevisiae deletion strains, locus YLR039C, strain RIC1, hits give low values 1.06 | S. cerevisiae deletion strains, locus YLR058C, strain SHM2, hits give low values 0.994 | S. cerevisiae deletion strains, locus YLR102C, strain apc9, hits give low values 1.01 | S. cerevisiae deletion strains, locus YLR113W, strain HOG1, hits give low values 1.05 | S. cerevisiae deletion strains, locus YLR221C, strain rsa3, hits give low values 1.01 | S. cerevisiae deletion strains, locus YLR258W, strain gsy2, hits give low values 0.993 | S. cerevisiae deletion strains, locus YLR262C, strain YPT6 (second series), hits give low values 1.01 | S. cerevisiae deletion strains, locus YLR262C, strain YPT6, hits give low values 1.02 | S. cerevisiae deletion strains, locus YLR268W, strain sec22, hits give low values 1.02 | S. cerevisiae deletion strains, locus YLR320W, strain mms22, hits give low values 0.982 | S. cerevisiae deletion strains, locus YLR330W, strain CHS5, hits give low values 1.01 | S. cerevisiae deletion strains, locus YLR342W, strain FKS1 (second series), hits give low values 1.03 | S. cerevisiae deletion strains, locus YLR342W, strain FKS1, hits give low values 1.02 | S. cerevisiae deletion strains, locus YLR357W, strain rsc2, hits give low values 1.07 | S. cerevisiae deletion strains, locus YLR370C, strain arc18, hits give low values 0.999 | S. cerevisiae deletion strains, locus YLR371W, strain rom2, hits give low values 1.02 | S. cerevisiae deletion strains, locus YLR384C, strain iki3, hits give low values 0.993 | S. cerevisiae deletion strains, locus YLR418C, strain cdc73, hits give low values 0.989 | S. cerevisiae deletion strains, locus YML016C, strain PPZ1, hits give low values 0.992 | S. cerevisiae deletion strains, locus YML032C, strain rad52, hits give low values 0.967 | S. cerevisiae deletion strains, locus YML120C, strain ndi1, hits give low values 0.994 | S. cerevisiae deletion strains, locus YML124C, strain tub3, hits give low values 0.981 | S. cerevisiae deletion strains, locus YMR058W, strain fet3, hits give low values 1.02 | S. cerevisiae deletion strains, locus YMR078C, strain ctf18, hits give low values 0.988 | S. cerevisiae deletion strains, locus YMR125W, strain sto1, hits give low values 1.02 | S. cerevisiae deletion strains, locus YMR129W, hits give low values 0.997 | S. cerevisiae deletion strains, locus YMR205C, strain PFK2, hits give low values 0.998 | S. cerevisiae deletion strains, locus YMR223W, strain ubp8, hits give low values 1 | S. cerevisiae deletion strains, locus YMR231W, strain pep5, hits give low values 0.996 | S. cerevisiae deletion strains, locus YMR263W, strain SAP30, hits give low values 1.01 | S. cerevisiae deletion strains, locus YMR307W, strain GAS1, hits give low values 0.955 | S. cerevisiae deletion strains, locus YNL067W, strain RPL9B, hits give low values 1 | S. cerevisiae deletion strains, locus YNL071W, strain lat1, hits give low values 1 | S. cerevisiae deletion strains, locus YNL128W, strain TEP1, hits give low values 0.999 | S. cerevisiae deletion strains, locus YNL153C, strain GIM3, hits give low values 0.992 | S. cerevisiae deletion strains, locus YNL183C, strain NPR1, hits give low values 0.975 | S. cerevisiae deletion strains, locus YNL209W, strain ssb2, hits give low values 0.991 | S. cerevisiae deletion strains, locus YNL233W, strain BNI4, hits give low values 1.01 | S. cerevisiae deletion strains, locus YNL248C, strain rpa49, hits give low values 0.998 | S. cerevisiae deletion strains, locus YNL250W, strain rad50, hits give low values 1.01 | S. cerevisiae deletion strains, locus YNL271C, strain bni1, hits give low values 1.01 | S. cerevisiae deletion strains, locus YNL298W, strain CLA4, hits give low values 0.966 | S. cerevisiae deletion strains, locus YNL307C, strain MCK1, hits give low values 1 | S. cerevisiae deletion strains, locus YNL322C, strain KRE1 (second series), hits give low values 0.994 | S. cerevisiae deletion strains, locus YNR049C, strain mso1, hits give low values 0.995 | S. cerevisiae deletion strains, locus YNR052C, strain pop2, hits give low values 0.992 | S. cerevisiae deletion strains, locus YOL006C, strain TOP1, hits give low values 0.996 | S. cerevisiae deletion strains, locus YOL012C, strain htz1 1.9 | S. cerevisiae deletion strains, locus YOL147C, strain pex11, hits give low values 0.994 | S. cerevisiae deletion strains, locus YOR001W, strain rrp6, hits give low values 1.01 | S. cerevisiae deletion strains, locus YOR061W, strain CKA2, hits give low values 1.01 | S. cerevisiae deletion strains, locus YOR069W, strain VPS5, hits give low values 1 | S. cerevisiae deletion strains, locus YOR070C, strain gyp1, hits give low values 1.01 | S. cerevisiae deletion strains, locus YOR080W, strain dia2, hits give low values 1 | S. cerevisiae deletion strains, locus YOR083W, strain WHI5, hits give low values 1.04 | S. cerevisiae deletion strains, locus YOR106W, strain vam3, hits give low values 1.02 | S. cerevisiae deletion strains, locus YOR136W, strain idh2, hits give low values 1.01 | S. cerevisiae deletion strains, locus YOR144C, strain elg1, hits give low values 0.999 | S. cerevisiae deletion strains, locus YOR184W, strain ser1, hits give low values 1.01 | S. cerevisiae deletion strains, locus YOR231W, strain MKK1, hits give low values 1.03 | S. cerevisiae deletion strains, locus YOR265W, strain rbl2, hits give low values 1.01 | S. cerevisiae deletion strains, locus YOR270C, strain vph1, hits give low values 1 | S. cerevisiae deletion strains, locus YOR290C, strain snf2, hits give low values 0.963 | S. cerevisiae deletion strains, locus YOR316C, strain cot1, hits give low values 1 | S. cerevisiae deletion strains, locus YPL051W, strain arl3, hits give low values 1.04 | S. cerevisiae deletion strains, locus YPL078C, strain atp4, hits give low values 1.02 | S. cerevisiae deletion strains, locus YPL106C, strain sse1, hits give low values 0.976 | S. cerevisiae deletion strains, locus YPL240C, strain hsp82, hits give low values 1 | S. cerevisiae deletion strains, locus YPL256C, strain CLN2, hits give low values 1.02 | S. cerevisiae deletion strains, locus YPR119W, strain clb2, hits give low values 0.993 | S. cerevisiae deletion strains, locus YPR141C, strain kar3, hits give low values 0.994 | S. cerevisiae deletion strains, locus YPR163C, strain tif3, hits give low values 0.995 | S. cerevisiae deletion strains, locus YPR167C, strain met16, hits give low values 0.993 | S. cerevisiae deletion strains, strain wtn01, hits give low values 1.03 | S. cerevisiae strains, strain wild type, hits give low values 0.992

From PubChem BioAssay AID1159580 (chemical genetic matrix, 2015)
